PostGolgi ctrl: yeast control strain growth, post-Golgi counter-screen; efflux-deficient yeast background strain, growth absorbance A615, 16 h; inhibition, % at 10 µM; 98,000 tested, 5% active; AID 738
PostGolgi yeast: growth inhibition of a yeast mutant, post-Golgi transport screen. post-Golgi transport phenotypic cell assay. inhibition, % at 10 µM. 98,000 tested, 0.9% active. AID 739;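 also: yeast cells grown in 1536-well plates; yeast grown about 18 h at 30C before absorbance read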
CYP2C19 activ: activators of human cytochrome P450 2C19. P33261. recombinant CYP2C19, luciferin-H EGE luminescence; active compounds read high; 0 = fully inhibited enzyme, 1 = untreated enzyme. activation factor at 5 µM. 96,000 tested, under 10 active. AID 1025;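 active = activation factor of at least 2 at 5 µM in the primary screen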;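 also: 0 = wells with 2.5 mM tranylcypromine and 1 = vehicle-only wells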
Target sequence (P33261 whole entry, looked up): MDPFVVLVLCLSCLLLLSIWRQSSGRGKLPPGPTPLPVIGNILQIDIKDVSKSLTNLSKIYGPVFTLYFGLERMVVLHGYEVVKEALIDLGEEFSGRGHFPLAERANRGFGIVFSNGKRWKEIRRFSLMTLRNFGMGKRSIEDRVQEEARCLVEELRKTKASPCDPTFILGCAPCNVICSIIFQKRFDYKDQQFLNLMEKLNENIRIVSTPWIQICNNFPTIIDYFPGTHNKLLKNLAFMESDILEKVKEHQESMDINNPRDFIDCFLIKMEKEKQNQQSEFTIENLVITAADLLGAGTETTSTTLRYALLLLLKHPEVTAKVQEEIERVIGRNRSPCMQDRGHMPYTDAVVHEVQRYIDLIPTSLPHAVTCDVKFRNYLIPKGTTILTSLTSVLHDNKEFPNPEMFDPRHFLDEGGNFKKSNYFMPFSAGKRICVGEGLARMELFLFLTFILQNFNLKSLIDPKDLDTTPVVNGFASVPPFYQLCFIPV
CYP2C9 activ: activators of human CYP2C9 | activation factor at 5 µM | 96,000 tested, 1.4% active | recombinant CYP2C9, luciferin-H conversion, luminescence; active compounds read high; factor 1 = untreated enzyme, 0 = blocked;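 active = activation factor of 2 or more for CYP2C9 at a 5 µM dose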;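 also: 0 = sulfaphenazole-blocked wells and 1 = vehicle-only wells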
CYP2C19 inhib: blocks human cytochrome P450 2C19; P33261; CYP2C19 Supersomes, luciferin-H EGE luminescence, 30 min; inhibition, % at 5 µM; 96,000 tested, 21% active;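 active = CYP2C19 inhibition above a set limit at 5 µM in the primary screen, cut at about 50% in these data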;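 also: plate controls were negative control wells for no effect and 2.5 mM tranylcypromine positive control for full effect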
CYP2C9 inhib: blocks human cytochrome P450 2C9. P11712. CYP2C9 Supersomes, luciferin-H conversion, luminescence. inhibition, % at 5 µM. 96,000 tested, 20% active. AID 777;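 active = blocking of liver enzyme CYP2C9 beyond about 50% at 5 µM, limit read from the data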
* hit, by the source's call; x = no result shown. Sampled rows, rich in hits. Any-hit rate of the full collection: about 32%. Rule as the data show it, unless noted: active = inhibition above about 30%; inactive = the rest.

SMILES	PostGolgi ctrl	PostGolgi yeast	CYP2C19 activ	CYP2C9 activ	CYP2C19 inhib	CYP2C9 inhib
CCOC(=O)NC1(C(F)(F)F)NC(=O)N(Cc2ccco2)C1=O (centres undefined)	-3.6	1.7	0.9	1	12.9	-2.4
CCCn1c(SCC(N)=O)nnc1-c1ccco1	3.5	-0.7	1	0.9	0.4	6.4
CCCCn1nc2cc(C(=O)NC3CCc4ccccc43)ccc2c1OCC (centres undefined)	-0.6	4.0	0.8	0.4	17.7	55.6*
CCC(=O)n1nc(-c2ccco2)nc1N	0.8	-4.1	0.9	0.9	11.4	7.9
CCOC(=O)N1CCC(c2cc(=O)n3[nH]c(-c4ccccc4)cc3n2)CC1	21.9	0.8	1.1	0.3	-8.2	66.3*
O=C(c1ccccc1C(=O)N1CCN(c2ccccc2F)CC1)N1CCN(c2ccccc2F)CC1	12.7	9.0	0.3	0.1	69.6*	89.0*
O=C(CCC(=O)N(CC(=O)NC1CCCC1)Cc1ccc2c(c1)OCO2)Nc1ccccn1	-0.9	-3.6	0.6	0.1	39.3	88.6*
Cc1ccc(C(C(=O)NCc2ccco2)N(C(=O)CNC(=O)c2cccs2)c2ccc(C)cc2)cc1 (centres undefined)	3.4	14.3	1.1	1.1	-6.0	-6.2
CCc1nc(SCC(=O)Nc2cc(C)on2)c2c(=O)n(C)c(=O)n(C)c2n1	5.2	1.5	0.9	0.7	12.9	33.6
Clc1ccc(-n2ncc3c(NCCCn4ccnc4)ncnc32)cc1	19.7	0.7	0.1	0.1	94.6*	92.6*
CSc1nc(-c2ccco2)nn1C(=O)c1cccs1	2.4	6.6	0.6	0.1	38.4	88.3*
O=C(CSc1nnc(-c2ccco2)o1)N1c2ccccc2CCc2ccccc21	8.9	2.4	0.1	0	88.7*	96.9*
Cc1ccc(-c2cn3cccnc3n2)cc1NC(=O)c1c(-c2ccccc2Cl)noc1C	15.4	-15.1	0.5	0.5	54.0*	45.2
CC(C)CNC(=O)COC(=O)c1cc(Cl)cc(Cl)c1N	-4.6	-2.9	0.3	1.9	65.7*	-93.6
CCOc1ncccc1C(=O)OCC(=O)N1CC(=O)Nc2ccccc21	4.1	-2.0	1.1	1.3	-11.3	-32.0
N#Cc1c2n(c3c(=O)n(Cc4ccc(Cl)cc4)cnc13)CCCCC2	57.9*	-10.8	0	0	99.3*	99.9*
O=C1c2ccccc2C(=O)c2c(NCc3cccnc3)cccc21	33.6*	-1.7	0	0.2	98.6*	79.4*
Cc1ccc2nc(-c3ccccc3)cc(C(=O)NCCCn3ccnc3)c2c1	-8.9	-4.4	0.2	0	81.1*	98.0*
CN(CCc1ccccn1)c1ncnc2[nH]ncc12	2.1	8.9	0.9	1	12.1	2.6
COc1cc(NC(=O)C2CCCCC2)c(OC)cc1NC(=O)CCC(=O)NCc1ccco1	-6.7	-4.4	1	0.9	0.6	6.2
O=C(CSc1cccc(C(F)(F)F)c1)N1CCN(S(=O)(=O)c2ccccc2)CC1	3.1	-8.3	0.4	0.9	59.3*	10.0
CCS(=O)(=O)Nc1ccc(Cc2ccc(NS(=O)(=O)CC)cc2)cc1	5.4	3.8	0.3	0.1	69.6*	86.6*
COc1ccc(CC(=O)Nc2ccc(S(=O)(=O)N(C)C)cc2)cc1OC	9.6	-12.3	1	0.9	0.4	10.8
COc1cc(OC)cc(C(=O)N[C@H](C(=O)OCC(=O)c2ccc3c(c2)NC(=O)CO3)C(C)C)c1	2.8	4.0	0.7	0.7	28.7	25.8
COCCNC(=O)CN1CCN(Cc2cccc(Cl)c2)C1=O	-2.3	9.3	1	1	2.1	0.3
SMILES	PostGolgi ctrl	PostGolgi yeast	CYP2C19 activ	CYP2C9 activ	CYP2C19 inhib	CYP2C9 inhib
S=c1[nH]nc(Cc2sc(-c3ccccc3)nc2-c2ccccc2)o1	0.5	9.4	0.9	0.4	14.3	63.7*
Cc1cnc(NC(=O)CSc2nnc(-c3ccccc3)o2)s1	7.8	2.4	x	x	x	x
Cc1cc(NC(=O)c2noc3c2CCCC3)n(-c2ccccc2)n1	1.8	-10.8	0.9	0.8	10.4	17.0
O=C(CSc1nnc(-c2ccco2)o1)N1CCOCC1	2.0	-1.3	1	1.1	-2.3	-9.4
COc1ccc(C2(C(=O)NCCCN(C)C)CCOCC2)cc1	-2.9	1.5	1.3	1.1	-30.0	-5.5
CCN1CCN(/C=N/c2nc(C)cs2)CC1	0.8	3.0	1	1.1	-2.2	-10.1
CC(C)Cn1c(N)c(C(=O)CSc2ccc3c(c2)OCCO3)c(=O)n(C)c1=O	10.2	-2.7	0.8	1	23.6	0.6
CC(C)[C@H](NC(=O)c1ccccc1)C(=O)OCC(=O)c1ccc2c(c1)NC(=O)CO2	18.9	-2.6	0.5	0.6	52.3*	40.2
Cc1cccc(N2C(=O)c3cccc4c(N(C)CCO)ccc(c34)C2=O)c1	18.0	23.3	0.7	0.9	25.9	6.9
COCc1nnc(NC(=O)c2ccc(S(=O)(=O)N(C)C3CCCCC3)cc2)o1	8.6	-4.6	1	0.2	-3.5	75.9*
Cc1cc(C)cc(OCC(=O)OCC(=O)c2c(N)n(C)c(=O)n(C)c2=O)c1	0.9	4.0	0.7	1	29.7	-1.4
Cc1ccc(C(=C2C3C=CC2C2C(=O)NC(=O)C32)c2ccc(C)cc2)cc1 (centres undefined)	55.1*	-1.2	0.8	1	17.7	2.8
NS(=O)(=O)c1cccc(NC(=O)Cn2cnc3ccccc3c2=O)c1	3.1	12.9	1	0.6	2.8	39.4
O=C(COc1cccc2ccccc12)N1c2ccccc2CCc2ccccc21	32.3*	17.7	0.2	0.2	76.5*	84.0*
O=C(c1cc(Br)c(Br)s1)N1CCN(C/C=C/c2ccccc2)CC1	46.0*	8.0	0.7	0.8	27.2	16.6
Cc1ccc(O)c(Sc2cc(C)ccc2O)c1	18.4	1.2	0	0	97.2*	95.7*
COC(=O)c1c(N)n(CCCN2CCOCC2)c2nc3ccccc3nc12	-1.0	-2.8	0.7	1.1	34.4	-11.8
CC(=O)NCC(=O)OCC(=O)c1ccc2ccccc2c1	18.6	1.2	1	1	-2.5	3.1
COc1ccc(C(=O)N2CCCC2)cc1	5.8	-4.4	1	1	2.9	-4.8
Cc1noc(C)c1COc1cccc(C(=O)NCc2cccc(Cl)c2)c1	22.3	0.6	0.6	0.5	41.9	51.5*
COc1ccc(O)c(-c2cc(-c3cccc(Br)c3)n[nH]2)c1	74.3*	92.9*	0.9	0.4	5.4	61.4*
CCCCn1nc2cc(C(=O)N(CC)c3ccc(OC)cc3)ccc2c1OCC	17.3	13.2	0.5	0.3	51.9*	74.9*
COC(=O)CC(NC(=O)c1ccco1)c1ccc(C(C)C)cc1 (centres undefined)	-5.2	-8.0	0.7	0.8	29.5	22.7
O=C(CN1CCN(c2ccccn2)CC1)Nc1ccc2ccccc2c1	-1.1	5.7	0.7	0.4	27.8	55.3*
